Data as given in PubChem BioAssay AID2156 (Johns Hopkins Ion Channel Center, 2009).
Screen size: about 310,000 compounds; about 3,400 (1.1%) were called active. What follows is part of a selection rich in actives, with near analogues and random picks from the rest. Unmarked numbers belong to inactive results.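 The calls were made as follows: active = fluorescence ratio B-score at most minus 3 library SDs, with starting brightness B-score within 2 library SDs (cut at about -5.5 in these data); inactive = the rest, inconclusive results apart.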

Target: Potassium voltage-gated channel subfamily KQT member 2 (Rattus norvegicus) (UniProt O88943)
Sequence (O88943 whole entry, looked up): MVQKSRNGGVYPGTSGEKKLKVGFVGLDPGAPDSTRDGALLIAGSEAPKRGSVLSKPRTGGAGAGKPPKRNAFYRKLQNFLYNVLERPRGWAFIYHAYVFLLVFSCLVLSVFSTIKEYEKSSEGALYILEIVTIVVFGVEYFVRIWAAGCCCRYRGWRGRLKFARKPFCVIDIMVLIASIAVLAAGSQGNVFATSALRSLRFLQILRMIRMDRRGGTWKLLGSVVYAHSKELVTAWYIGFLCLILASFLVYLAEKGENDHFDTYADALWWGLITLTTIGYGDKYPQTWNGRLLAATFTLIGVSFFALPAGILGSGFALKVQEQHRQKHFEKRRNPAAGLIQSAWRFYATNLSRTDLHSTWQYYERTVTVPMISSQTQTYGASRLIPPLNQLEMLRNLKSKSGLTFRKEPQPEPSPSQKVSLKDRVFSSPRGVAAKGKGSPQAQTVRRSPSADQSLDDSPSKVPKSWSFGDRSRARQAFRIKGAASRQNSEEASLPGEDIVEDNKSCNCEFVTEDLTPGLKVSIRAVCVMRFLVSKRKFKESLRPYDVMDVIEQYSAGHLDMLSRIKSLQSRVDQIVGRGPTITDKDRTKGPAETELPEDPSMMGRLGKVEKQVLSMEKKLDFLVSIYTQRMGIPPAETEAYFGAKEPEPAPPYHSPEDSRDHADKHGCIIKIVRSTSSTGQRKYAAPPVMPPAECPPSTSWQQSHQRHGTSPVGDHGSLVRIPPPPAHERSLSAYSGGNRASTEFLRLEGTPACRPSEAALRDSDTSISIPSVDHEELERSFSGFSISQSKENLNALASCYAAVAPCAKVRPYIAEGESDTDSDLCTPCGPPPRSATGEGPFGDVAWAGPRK
Assay: rat KCNQ2 potassium channel inhibitors, primary screen, cell-based, CHO-K1, FluxOR thallium flux, B-score (AID 2156)
Settings: 20 min, at 10 µM; stronger effect = lower value

Compound	B-score
CCCN(CC(=O)Nc1ccccc1OC)C(=O)CCC(=O)c1ccc(F)cc1	-1.98
N#CCCN(C(=O)COC(=O)c1ccc(S(=O)(=O)N2CCCCCC2)cc1)c1ccccc1	inactive
COc1cc(C(=O)NCC(=O)N2CC=C(c3ccccc3)CC2)cc(OC)c1OC	inactive
CCCCCC(=O)N1CCN(S(=O)(=O)c2ccc3c(c2)OCCCO3)CC1	-1.36
CCN(CC(=O)Nc1ccc(NC(C)=O)cc1)C(=O)C1CC(=O)N(Cc2ccc(C)cc2)C1 (centres undefined)	-0.36
CCOC(=O)C1CCc2nc3ccccc3c(=O)n21 (centres undefined)	inactive
C=CC(COCc1ccccc1)N(Cc1ccccc1)S(=O)(=O)c1ccccc1Br (centres undefined)	-5.61 (active)
COc1ccc(CNS(=O)(=O)c2cc3c4c(c2)CCN4C(=O)CC3)cc1	-1.56
CN(CC(=O)Nc1cccc(F)c1)C(=O)C1CSC2(C)CCC(=O)N12 (centres undefined)	-0.47
CCN(CC)S(=O)(=O)c1ccc(N2CCOCC2)c(C(=O)O)c1	inactive
CC(=O)Nc1ccc(Nc2c3ccccc3nc3ccccc23)cc1	inactive
CC1=C(C(=O)Nc2ccccc2)C(c2cccs2)C(C#N)=C(SCC#N)N1 (centres undefined)	-6.59 (active)
Cn1nccc1C(=O)NC1CCCc2c1cnn2-c1ccccc1F (centres undefined)	inactive
O=C(Nc1nc(-c2ccco2)c(-c2ccco2)s1)c1ccco1	-3.35
C[C@H](NC(=O)c1ccccc1Cl)C(=O)OCCOc1cccc(Cl)c1	-6.72 (active)
O=C(NCc1ccccc1)C(c1ccco1)N(C(=O)c1csnn1)c1ccccc1F (centres undefined)	-6.27 (active)
Cc1ccc(OCCNC(=O)CCNS(=O)(=O)c2ccc(Br)cc2)cc1	inactive
COc1ccc(CNC(=O)CNC(=O)c2sc3ccccc3c2Cl)cc1OC	inactive
CCOc1ccc(CN(Cc2ccco2)C(c2cccs2)c2nnnn2C(C)(C)C)cc1 (centres undefined)	-6.35 (active)
Cc1c(C)n2c(SCC(=O)N3CCCC3)nnc2[nH]c1=O	-0.73
O=C(Nc1cccc(Cl)c1N1CCOCC1)c1cccnc1	inactive
Cc1ccc(CNC(=O)CN2CCN(Cc3ccc(Cl)cc3)C2=O)cc1	-0.18

Compound	B-score
CCN1CCN(c2ccc(S(=O)(=O)N3CCCCC3)cc2NC(=O)c2cccc(NC(C)=O)c2)CC1	inactive
CN(Cc1c(F)cccc1Cl)C(=O)CNC(=O)c1ccc2c(c1)OCO2	-1.89
COc1ccccc1-c1nc(SC)n[nH]1	-0.1
COc1ccc(-c2cc(C(=O)Nc3ccccc3O)c3ccccc3n2)cc1	-1.2
COc1ccc(Cl)cc1NC(=O)CN(C)C(=O)c1cc2ccccc2cc1OC	-1.83
CC(Oc1ccc(Br)cc1)C(=O)NCC(c1ccco1)N1CCCCC1 (centres undefined)	-2.11
CC(Oc1ccc(F)cc1)C(=O)N1CCN(c2ncccn2)CC1 (centres undefined)	inactive
c1ccc(-c2nc(NCc3ccco3)c3ccccc3n2)cc1	-3.7
O=C(c1cccc(F)c1)N1CCN(c2ccc([N+](=O)[O-])c(N3CCCCC3)c2)CC1	-0.07
COc1ccc(OC)c(C(=O)c2ccc(Cl)cc2)c1	inactive
Cc1cccc(NC(=O)C2CCCN2S(=O)(=O)c2ccc(F)cc2)c1C (centres undefined)	-3.21
O=C(NCCCO)c1cc2c([nH]c3ccccc32)c(-c2ccc(F)cc2)n1	inactive
O=C(COC(=O)Cn1[nH]c(=O)c2ccccc2c1=O)Nc1c(Cl)cccc1C(F)(F)F	inactive
Cc1ccc(CSCC(=O)N(C)CC(=O)Nc2ccc(C)cc2)cc1	inactive
CCOC(=O)c1c(NC(=O)C2(C)Cc3ccccc3C(=O)O2)sc2c1CCCC2 (centres undefined)	-5.8 (active)
COc1ccccc1NC(=O)c1cc(Cl)nc2ccccc12	-4.22
Cc1ccc(CN2CCN(c3ccccc3Cl)CC2)o1	-0.4
Cc1ccc(S(=O)(=O)N2CCOCC2)cc1C(=O)NCc1ccc(F)cc1	inactive
CC(C)NC(=O)c1ccc(Cl)cc1Cl	inactive
CCOC(=O)c1sc(=NC(=O)c2ccc(Br)cc2)n(C)c1C	inactive
Cc1ccccc1C(=O)Nc1ccccc1Sc1ccccc1	-8.36 (active)
O=C(CN1CCN(C2CCCCC2)CC1)Nc1ccccc1N1CCCCC1	inactive

Compound	B-score
Cc1cccc(-[n+]2c(-c3cccc(Br)c3)[nH]c3nc4ccccc4nc32)c1	-6.92 (active)
CS(=O)(=O)n1nc(-c2ccccc2)nc1NCc1ccco1	-0.02
Brc1cnc2ccccc2c1N1CCCCC1	inactive
COc1ccc(Cl)cc1NC(=O)CCN1CCOCC1	-1.02
COC(=O)c1ccc(N2CCOCC2)c(NC(=O)c2ccc3c(c2)OCCO3)c1	inactive
CC(=O)Nc1ccc(NC(=O)CSC2=NS(=O)(=O)c3ccccc3N2)cc1	inactive
C=CCNC(=O)CSc1nc2scc(-c3ccco3)c2c(=O)n1CC=C	-1
CN(C)Cc1ccccc1C1(O)c2ccccc2CSc2ccccc21 (centres undefined)	-7.67 (active)
O=c1[nH]c(CSc2ncc(-c3ccc(F)cc3)n2Cc2ccco2)nc2ccccc12	inactive
COCCCN(C(=O)CSCc1ccc(C)cc1)c1c(N)n(Cc2ccccc2)c(=O)[nH]c1=O	inactive
CC(=O)n1cc([C@@H]2C=C(C(=O)N3CCN(Cc4ccc5c(c4)OCO5)CC3)O[C@H](OCc3ccc(CO)cc3)C2)c2ccccc21	-6.49 (active)
Cc1ccc(-c2nc3ccccc3[nH]2)cc1N	-0.17
Cc1cccc(N(Cc2ccccc2)C(=O)c2cc(S(=O)(=O)N3CCOCC3)ccc2F)c1	inactive
CCOC(=O)N1CCN(C(=O)COc2ccc3oc4c(c3c2)CCCC4)CC1	inactive
CC1C(=O)N2CCCc3cc(S(=O)(=O)NCc4ccc(F)cc4)cc1c32 (centres undefined)	inactive
CC(NC(=S)NNS(=O)(=O)c1ccc(C(C)(C)C)cc1)c1ccccc1 (centres undefined)	-10.4 (active)
Cc1ccccc1OCc1nnc(SCC(=O)N2c3ccccc3Sc3ccc(Cl)cc32)o1	-7.73 (active)
Cc1ccc(C)c(-n2cc(CN3CCN(C(=O)c4ncn[nH]4)CC3)c(-c3ccccc3)n2)c1	-1.41
COc1ccc(C)cc1NC(=O)C(OC(=O)c1cccc(S(=O)(=O)N(C)c2ccccc2)c1)c1ccccc1 (centres undefined)	-7.07 (active)
CC(Sc1nn(-c2ccc(Cl)cc2)c(=S)s1)C(=O)NCC1CCCO1 (centres undefined)	-0.45
